High-throughput results (PubChem BioAssay)
In the library only some 19% were active in any assay of this set; here they are far more common.
IL-1B inflam inh: qHTS for Inhibitors of Inflammasome Signaling: IL-1-beta AlphaLISA Primary Screen; 360,000 tested, 4.7% active; THP-1 LPS/ATP IL-1B secretion, AlphaLISA, 16 h; stronger effect = lower value; activity change, % at 57.5 µM; in the data active = activity change below about -50%; inconclusive = mostly about -30% to -49%; note: % is set by controls: 0 for no effect and ±100 for the full control effect
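Secreted IL-1B measured by AlphaLISA bead assay after 16 h compound exposure of THP-1 cells; compounds (final up to 57.5 uM) added 1 h before LPS (250 ng/mL) and ATP (1.25 mM) stimulation; lower signal means less secretion.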
DT40 TDP1 no CPT: qHTS for Inhibitors of human tyrosyl-DNA phosphodiesterase 1 (TDP1): qHTS in cells in absence of CPT | DT40 Tdp1-/- hTDP1 cells, no CPT, ATP luminescence, 48 h | Potency, µM (top dose mostly 46.2 µM), without a hit: top-dose activity change, negative = growth inhibition, usual class: inhibitors | 420,000 tested, 15% active; note: potency is the fitted concentration of half-maximal effect; % is set by controls: 0 for no effect and ±100 for the full control effect; nearly all actives have a fitted effect of over 55% in size
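Growth of hTDP1-complemented DT40 Tdp1-knockout cells is measured by ATP luminescence after at least 48 hr compound exposure at 37 °C, with DMSO substituting for the 20 nM CPT used in the parallel screen.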
HepG2 viability: qHTS for Inhibitors of TGF-b: Cytotox Counterscreen | Potency, µM (highest dose often 46.1 µM), without a hit: top-dose activity change, negative = cytotoxicity, hits mostly cytotoxic | AID 588856, 2011 | HepG2 CAGA-GFP viability, ATP luminescence, 18 h | 410,000 tested, 0.76% active; note: potency is the fitted concentration of half-maximal effect
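HepG2 CAGA-GFP cells (1000/well, DMEM with 1% FBS) received compound, then TGF-beta at 500 pg/mL final, and were incubated 18 hours at 37 degrees C. Viability was read by CellTiter-Glo luminescence. Media-only wells were set as complete cell-killing and DMSO as no toxicity.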
TDP1 inh: qHTS Assay for Inhibitors of Tyrosyl-DNA Phosphodiesterase (TDP1) | recombinant TDP1, AlphaScreen DNA substrate cleavage | Potency, µM (doses to about 130 µM), inactives show at the top dose activity change, negative = inhibition, most hits filed as inhibitors | 350,000 tested, 0.28% active | AID 485290, 2010 | Tyrosyl-DNA phosphodiesterase 1 (Homo sapiens), Q9NUW8; note: potency is the fitted concentration of half-maximal effect; % is set by controls: 0 for no effect and ±100 for the full control effect; nearly all actives have a fitted effect of over 40% in size
Target sequence (Q9NUW8 whole entry, looked up): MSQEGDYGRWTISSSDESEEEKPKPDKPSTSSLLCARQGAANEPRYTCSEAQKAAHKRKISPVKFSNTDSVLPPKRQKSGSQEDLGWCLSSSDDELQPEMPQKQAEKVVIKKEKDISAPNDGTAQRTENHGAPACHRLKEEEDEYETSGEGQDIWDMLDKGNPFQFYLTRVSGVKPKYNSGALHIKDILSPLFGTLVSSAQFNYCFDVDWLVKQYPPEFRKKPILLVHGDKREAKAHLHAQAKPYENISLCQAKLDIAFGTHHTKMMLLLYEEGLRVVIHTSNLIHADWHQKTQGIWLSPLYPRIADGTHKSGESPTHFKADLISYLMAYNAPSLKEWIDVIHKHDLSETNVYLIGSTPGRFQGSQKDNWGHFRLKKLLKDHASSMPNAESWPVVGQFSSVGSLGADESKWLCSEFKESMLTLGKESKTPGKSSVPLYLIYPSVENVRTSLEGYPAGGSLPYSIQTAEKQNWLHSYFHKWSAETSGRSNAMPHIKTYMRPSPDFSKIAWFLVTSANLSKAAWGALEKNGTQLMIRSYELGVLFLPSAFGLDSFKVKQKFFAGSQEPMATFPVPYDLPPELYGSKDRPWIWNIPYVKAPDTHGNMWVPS
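Tdp1 1 nM final; 15 min RT w/ cpd; substrate 15 nM, 5 min; beads 10 ug/ml, 10 min; AlphaScreen read. Neg ctrl: no enzyme.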
TDP1 cell CPT: qHTS for Inhibitors of human tyrosyl-DNA phosphodiesterase 1 (TDP1): qHTS in cells in presence of CPT | chicken DT40 Tdp1-/-;hTDP1 cells + 20 nM CPT, ATP luminescence, 48 h | 420,000 tested, 12% active | Potency, µM (doses to about 46.2 µM), without a hit: at the top dose activity change, negative = growth inhibition, most hits filed as inhibitors; note: potency is the fitted concentration of half-maximal effect; % is set by controls: 0 for no effect and ±100 for the full control effect; nearly all actives have a fitted effect of over 55% in size
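Chicken DT40 Tdp1-/- cells complemented with human TDP1, 400 cells/well, exposed to compounds plus 20 nM camptothecin for at least 48 h at 37 C; viability read as ATP content by CellTiter-Glo luminescence.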
TGFb SMAD3 inh: qHTS for Inhibitors of TGF-b. Potency, µM (doses to about 46.1 µM), for the others: at the highest dose activity, negative = inhibition, hits mostly inhibitors. 410,000 tested, 1.2% active. HepG2 CAGA-GFP TGF-b/SMAD3 reporter, GFP fluorescence, 18 h; TGF-beta stimulated, 500 pg/mL final; note: potency is the fitted concentration of half-maximal effect; % is set by controls: 0 for no effect and ±100 for the full control effect; nearly all actives have a fitted effect of over 65% in size
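HEPG2 CAGA-GFP reporter cells (1000/well, DMEM with 1% FBS) received compounds, then recombinant TGF-beta at 500 pg/mL final for 18 hours at 37 degrees C. Per-cell GFP summed per well was normalised to unstimulated and stimulated DMSO controls before curve fitting.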
Starred values were filed as active, the others as inactive; ? = inconclusive; . = no result given; [ ] = another dose, or the depositor's remark. Unless noted, calls come from the whole dose curve; as a rule, active = well fitted curve in the direction sought with a large enough effect; inconclusive = small, poorly fitted or top-dose-only effect, or another doubt; inactive = no such curve, though single readings can be large; an effect the other way counts as inactive or inconclusive.

SMILES | IL-1B inflam inh | DT40 TDP1 no CPT | HepG2 viability | TDP1 inh | TDP1 cell CPT | TGFb SMAD3 inh
Cc1ccc(S(=O)(=O)c2cc3c(=O)n4ccccc4nc3n(CCCN3CCOCC3)c2=N)cc1C | -72* | 7% | -44% | 10% | ? | -9%
Nc1nc(N)c2cc(Sc3cccc(C(F)(F)F)c3)ccc2n1 | ? | 1.3µM* | -116% | . | 9.2µM* | ?
CCOC(=O)c1cc2c(C)n(-c3ccc(OCC)cc3)c(C)c2cc(C(=O)OCC)c1=O | 6 | 16µM* | -5% | 5% | ? | -8%
CCN(CC(=O)NCC(=O)Nc1ccc(Br)cc1C)Cc1ccccc1 | -63* | ? | 0% | . | -19% | 4%
O=C(O)[C@@H]1[C@@H]2C[C@H]3c4[nH]c5ccccc5c4CCN3C[C@@H]2CC[C@@H]1O | . | . | . | 12%[21 µM] | . | .
CC(C)Cn1c(N)c(C(=O)CSc2ncccn2)c(=O)n(C)c1=O | 20 | 10µM* | 37% | -10% | ? | 4%
CC(C)Cn1cc(NC(=O)NCc2ccc(Cl)cc2)c2ccccc2c1=O | . | 18µM* | -18% | 6% | ? | -3%
CCC(C)[C@H](N)C(=O)N[C@H]1CCC2C3CC=C4C[C@@H](O)CC[C@]4(C)C3CC[C@@]21C (stereo partly drawn) | -111* | ? | 16µM* | . | ? | ?
CSc1nsc(N/N=C/c2ccc3c(c2)OCO3)c1C#N | 4 | 2% | 7% | 0% | -8% | 10%
CC(C)(C(=O)c1cccnc1)c1cccnc1 | ? | -6% | -1% | 16%[21 µM] | 1% | 3%
CC1CCN(CCOc2cccc(Br)c2)CC1 | -6 | -26% | -11% | -3% | 30% | 2%
CC(C)(C)OC(=O)N1CCC[C@H]1c1nnc(SCc2ccc(Cl)cc2)o1 | ? | 21µM* | -58% | . | ? | ?
Cc1c(C)c2c(C)nn(-c3ccccc3)c2[nH]c1=O | 23 | -15% | -2% | 0% | ? | -8%
COc1cc(/C(C#N)=C/c2ccccc2)c([N+](=O)[O-])cc1OC | -83* | ? | -26% | -1% | -25% | -6%
CC(C)Oc1ccc(Cn2c(=O)sc3ccccc32)cc1 | 16 | -23% | 5% | -8% | -3% | 6%
Cc1ccc(-n2cc(C(=O)c3ccccc3O)cn2)cc1 | -3 | ? | -4% | -1% | -22% | 0%
COC(=O)N[C@@H](CCc1ccccc1)[C@]1(C(C)=O)CCCC1=O | . | . | . | 1% | . | .
C/C(CCC(C)C)=N\NC(=S)NCc1ccccc1 | 0 | ? | -16% | 6% | ? | 0%
CC#CCN(Cc1ccco1)C(=O)C1CCC(=O)N(CCc2cccc(F)c2)C1 (stereo not drawn) | -2 | 15µM* | 11% | . | 21µM* | -1%
COc1ccc(NC(=O)C2CCN(c3cnccn3)CC2)cc1OC | -3 | -23% | -10% | 12% | 15% | -24%
COc1ccc(N2CCN(CCS(=O)(=O)c3cc(Cl)ccc3Cl)CC2)cc1 | -16 | ? | -8% | 5%[56.1 µM] | ? | ?
NC(=S)N=Nc1c(O)[nH]c2c(Cl)cc(Cl)cc12 | ? | 4.6µM* | -21% | . | 16µM* | 0%
COc1ccc(NC(=O)CSc2nc3nc(C)c(Cc4ccccc4Cl)c(C)n3n2)cc1OC | . | ? | 5% | 8% | ? | -3%
O=C(/C=C\c1ccc2c(c1)OCO2)c1ccc(F)cc1 | . | . | . | 4%[21 µM] | . | .
Cn1c(=O)c2c(nc(SCC(=O)Nc3ccc(F)cc3)n2Cc2ccccc2F)n(C)c1=O | . | ? | -5% | 1% | -23% | -11%
SMILES | IL-1B inflam inh | DT40 TDP1 no CPT | HepG2 viability | TDP1 inh | TDP1 cell CPT | TGFb SMAD3 inh
O=C(Nc1ccc(-n2cc(Br)cn2)cc1)c1ccncc1 | 30 | -27% | -37% | . | -20% | -10%
COC(=O)C1=C(C(=O)OC)[C@@H]2N(C)c3ccccc3[C@@]23C[C@@H](C(=O)OC)N(S(=O)(=O)c2ccc(C)cc2)C3=N1 | . | . | . | 6%[21 µM] | . | .
Cc1ccc(NC(=O)c2cccs2)cc1S(=O)(=O)Nc1cccc(Cl)c1 | -131* | ? | -11% | -3% | -13% | ?
Cn1c(=O)c2sccc2n2c(CCCC(=O)Nc3ccc(Cl)cc3)nnc12 | . | ? | 0% | 4% | 21µM* | -5%
Cc1cc2c(cc1C)-n1nnnc1C(N1CCN(c3ccccc3F)CC1)C(=O)N2 (stereo not drawn) | 7 | 18µM* | . | . | 18µM* | .
O=C(/C=C/c1ccccc1)NC(=S)Nc1ccccc1O | -63* | 21µM* | -2% | . | ? | 12%
CCc1ccc(NC(=O)CCn2c(-c3ccc(OC)cc3)cc(C(C)=O)c2C)cc1 | . | 16µM* | -16% | 7% | 16µM* | -22%
Cc1nn(C(=O)c2cccc(F)c2)c(C)c1S(=O)(=O)N1CCCCCC1 | . | 6% | 5% | 5% | -5% | -8%
Cc1ccc(S(=O)(=O)N2CCN(c3nc(-c4ccc(C)s4)nc4ccccc34)CC2)cc1 | . | ? | . | 1% | -30% | .
C/C(=N\NC(=O)c1cc(-c2ccccn2)nc2ccccc12)c1cccc([N+](=O)[O-])c1 | 9 | ? | -10% | 5% | -12% | -6%
CC1(c2ccccc2)CC(C)(C)N2C(=O)C3(C(C#N)=C(N)Oc4cc(O)ccc43)c3cccc1c32 (stereo not drawn) | -51* | ? | -100% | 10% | ? | ?
Cc1ccc(C(=O)NCC(=O)NCC(=O)OCc2ccc(Cl)cc2)cc1 | -98* | -8% | 12% | 0% | -14% | -9%
CCC(=O)N1CCC2(CC1)Oc1ccc(F)cc1C(=O)C21CC(c2ccc(Cl)cc2)=NO1 (stereo not drawn) | ? | 26µM* | -19% | 4% | ? | -1%
CC(C)C[C@@H](CC(=O)N[C@@H](CCCN)CC(=O)N[C@@H]1CCNC[C@H]1C(=O)N[C@H](CC(=O)N[C@@H](CCC(=O)O)CC(=O)O)Cc1c[nH]c2ccccc12)NC(=O)[C@@H]1CNCC[C@H]1N | . | . | . | 1% | . | .
O=[N+]([O-])c1cccc(NC(=S)N2CCCC2)c1 | 18 | 20% | 2% | 0% | -17% | -21%
CC(C)C(NS(C)(=O)=O)c1nnc2n1CCN(Cc1ccc(C#CC(C)(C)O)cc1)CC2 (stereo not drawn) | . | -24% | . | . | 3% | .
